Measured potencies and affinities stand elsewhere. Records with an inconclusive call do not appear. Activity calls are given as the source filed them.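 The calls were made as follows: active = every test run shows a luminescence drop with half-maximal concentration at most twice the top tested dose; inconclusive = test runs disagree, weak flat response, or unreliable curve fit; inactive = the rest.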

This assay in a line: NIH/3T3 fibroblast cytotoxicity, dose response, cytotoxicity control, cell-based, dry powder samples (AID 651844). To be noted: NIH/3T3 viability, CellTiter-Glo ATP luminescence, 90 h; series mostly up to 16 µM. A general note: In ATP-based viability assays light output follows the ATP content of the culture.
With `COc1ccc(CN(C)C[C@H]2Oc3c(NC(=O)c4ccncc4)cccc3C(=O)N([C@@H](C)CO)C[C@@H]2C)cc1`, the call was inactive.

Regarding `C[C@H]1CN([C@@H](C)CO)C(=O)c2cccc(NC(=O)c3ccncc3)c2O[C@@H]1CN(C)Cc1ccc(C(=O)O)cc1`, the call was inactive.

Turning to `CC(C)N1C[C@H](C)[C@@H](CN(C)Cc2ccccc2)Oc2c(NC(=O)c3ccncc3)cccc2C1=O`, the result was inactive.

In the case of `C[C@H]1CN([C@@H](C)CO)C(=O)c2cccc(NC(=O)c3ccncc3)c2O[C@@H]1CN(C)Cc1ccc2c(c1)OCO2`, the call was inactive.

In the case of `C[C@H]1CN([C@@H](C)CO)C(=O)c2cccc(NC(=O)c3ccncc3)c2O[C@@H]1CN(C)Cc1ccc(C(=O)Nc2ccccc2N)cc1`, the compound was classed as inactive.

As to `CC(C)N(C)C(=O)c1cccc(NC(=O)c2ccncc2)c1OCCCN(C)Cc1ccc(Cl)cc1`, the compound was classed as inactive.

Take `CNC[C@H]1Oc2c(NC(=O)c3ccccc3)cccc2C(=O)N(C(C)C)C[C@@H]1C`: the compound was called inactive.

With `CC(C)N1C[C@@H](C)[C@H](CN(C)Cc2ccc(Oc3ccccc3)cc2)Oc2c(cccc2N(C)C(=O)c2ccncc2)C1=O`, the result was inactive.

`CC(C)N1C[C@H](C)[C@@H](CN(C)CC2CCOCC2)Oc2c(NC(=O)c3ccncc3)cccc2C1=O`: the result was inactive.

Regarding `C[C@@H]1CN([C@H](C)CO)C(=O)c2cccc(NC(=O)c3ccncc3)c2O[C@H]1CN(C)Cc1ccc2c(c1)OCO2`, the compound was classed as inactive.

`CC(C)N1C[C@H](C)[C@@H](CN(C)C(=O)OC(C)(C)C)Oc2c(C(=O)Nc3ccncc3)cccc2C1=O`: the result was inactive.

For `CC(C)N1C[C@H](C)[C@@H](CN(C)C(=O)OC(C)(C)C)Oc2c(NC(=O)c3ccccc3)cccc2C1=O`, the compound was classed as inactive.

Regarding `C[C@H]1CN([C@@H](C)CO)C(=O)c2cccc(NC(=O)c3ccncc3)c2O[C@@H]1CN(C)Cc1ccncc1`, the compound was called inactive.

In the case of `CNC[C@@H]1Oc2c(NC(=O)c3ccncc3)cccc2C(=O)N(C(C)C)C[C@H]1C`, the outcome was inactive.

Consider `C[C@@H]1CN([C@@H](C)CO)C(=O)c2cccc(NC(=O)c3ccncc3)c2O[C@H]1CN(C)Cc1cccc(Cl)c1`, for which the compound was called inactive.

Consider `CC(C)N1C[C@H](C)[C@@H](CN(C)Cc2ccc(Oc3ccccc3)cc2)Oc2c(NC(=O)c3ccccn3)cccc2C1=O`, for which the call was inactive.

Consider `C[C@H]1CN([C@@H](C)CO)C(=O)c2cccc(NC(=O)c3ccncc3)c2O[C@@H]1CN(C)Cc1ccc(C(F)(F)F)cc1`, for which the outcome was inactive.

Turning to `CCCn1ncc(CN(C)C[C@H]2Oc3c(NC(=O)c4ccncc4)cccc3C(=O)N(C(C)C)C[C@@H]2C)c1C`, the compound was called inactive.

Regarding `CC(C)N1C[C@H](C)[C@@H](CN(C)C(=O)OC(C)(C)C)Oc2c(NC(=O)c3ccccn3)cccc2C1=O`, the compound was classed as inactive.

Turning to `CC(C)N1C[C@H](C)[C@@H](CN(C)C(=O)OC(C)(C)C)Oc2c(C(=O)O)cccc2C1=O`, the call was inactive.

Consider `CC(C)N(C)C(=O)c1cccc(NC(=O)c2ccncc2)c1OCCCN(C)C(=O)OC(C)(C)C`, for which the call was inactive.

As to `CC(C)N1C[C@H](C)[C@@H](CN(C)Cc2cccc(Cl)c2)Oc2c(NC(=O)c3ccncc3)cccc2C1=O`, the compound was called inactive.

The values above are taken from PubChem BioAssay AID651844 (Broad Institute, 2012).
